# Tg IFNy HTS: T. gondii growth inhibition under IFN-gamma | Toxoplasma gondii growth in IFN-gamma-treated host cells; active compounds read low | activity change, negative = inhibition, % (no concentration beside the values) | 69,000 compounds, 3.8% hits | AID 1259416; in the data active means activity change below about -70%, passing the limit was not always enough;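 further: host cells are HeLa cells infected with Toxoplasma gondii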
# Numbers without * were called inactive; i = inactive; ! = not active in a repeat. Many of the other results were omitted from the sample, so hits are more common in it than they were.
SMILES,Tg IFNy HTS
CC1CCN(c2ncnc3c2cnn3CC(=O)NCc2cccnc2)CC1,167
Cc1ccc(S(=O)(=O)Nc2ccc3c(c2)C(=O)N([C@H](C)CO)C[C@H](C)[C@H](CN(C)S(=O)(=O)c2cccs2)OCCCC[C@@H](C)O3)cc1,-19
CN(C)c1ncccc1CNc1ccc2cc(Cl)ccc2n1,14
CN1CCC(N(CCc2ccccc2)C(=O)c2cnc(N3CCCCC3)nc2)CC1,-90*
Cc1cc(C)cc(C(=O)Nc2ccc(N3CCOCC3)cc2)c1,11
CC1CN(C(=O)c2cn[nH]c2C2CCN(C(=O)Cc3ccccc3F)CC2)CC(C)O1 (stereo not drawn),13
Clc1ccc(-c2nc(N3CCC(c4ccccc4)C3)c3ccccc3n2)cc1 (stereo not drawn),-1
Cn1ccnc1SCCNC(=O)C1CC(=O)N(C2CC2)C1 (stereo not drawn),6
CCc1ccccc1NC(=O)Cn1ncc2c(N3CCN(c4ccccc4)CC3)ncnc21,254
Cc1ccc(CS(=O)(=O)N2CCC3(CC(=O)N(c4ccc(C)cc4)C3)C2)cc1 (stereo not drawn),-4
O=C(NCc1cc(-c2cccnc2)no1)c1cnn(Cc2ccccc2)c1,-3
FC(F)(F)c1ccnc(-n2ccc(-c3cccs3)n2)n1,415
Cc1c(C(=O)NCCCN2C(C)CCCC2C)oc2ccc3c(c12)C(O)CC1(CCCCC1)O3 (stereo not drawn),-56
COc1ccc(CN2CCn3c(CNC(=O)c4cccn4C)cnc3C2)cc1,-40
C[C@H](CO)N1C[C@H](C)[C@H](CN(C)Cc2ccncc2)OCCCC[C@H](C)Oc2ccc(NS(=O)(=O)c3ccc(Cl)cc3)cc2C1=O,-55
CN(Cc1cccnc1)C1CCN(C(=O)c2cnccn2)C(C(=O)O)C1 (stereo not drawn),8
CC[C@H](CO)Nc1nc(Nc2cccc(-c3ccccn3)c2)c2ncn(C(C)C)c2n1,-79*
CN(Cc1ccccc1)C(=O)c1nc(Nc2ccc(F)cc2)c2ccccc2n1,25
CC[C@H](CO)Nc1nc(NCc2ccc(-c3ccccn3)cc2)c2ncn(C(C)C)c2n1,-79*
COc1ccc2c3c([nH]c2c1)[C@@H](CO)N(S(C)(=O)=O)CC31CN(CC2CCOCC2)C1,22
Cc1ccc(C(=O)Nc2ccc(-c3nc(Cn4nc(C)cc4C)c(C)o3)cc2)c(C)c1,115
CC1(C)Oc2ccc3ccc(=O)oc3c2C(N2CCCCC2)C1O (stereo not drawn),-8
CN1C(=O)CN(CC(=O)N2CCC(N)CC2)C(=O)c2ccccc21,-3
COc1ccc(CNc2n[nH]c(=S)s2)cc1,408
Cc1ccc(C)c(NC(=O)c2nc(Nc3ccccc3)c3ccccc3n2)c1,-61
SMILES,Tg IFNy HTS
COc1ccc(-c2noc(Cn3ccc4cccnc43)n2)cc1,-35
NC(=O)CN1CCOCCOCCN(CC(N)=O)CCOCC1,-71*
CCCNC(=O)c1cc2c(c(-c3cccc(-c4cc5ccccc5o4)c3)n1)[C@H](CCO)N(C(=O)NC(C)C)C2,-71*
Cc1[nH]c2ccccc2c1CCNCc1ccc(/C=C/C(=O)NO)cc1,-82*!
CCOc1ccc(NC(=O)N2CCCn3cncc3C2)cc1,11
Cc1cccc(COc2cccnc2N)c1,42
Cc1c(NC(=O)c2cc3nc(-c4ccccc4)cc(C)n3n2)c(=O)n(-c2ccccc2)n1C,-86*
Cc1ccccc1CC(=O)Nc1ccc(-c2nc(Cn3cccn3)c(C)o2)cc1,32
CC1(C(=O)N2CCOCC2)CN(C(=O)c2ccc3nsnc3c2)CCO1 (stereo not drawn),-12
COCC(NC(=O)Cc1cccnc1)c1ccnn1C (stereo not drawn),-5
Cc1ccsc1CN(C)C(=O)c1nn(C)c2c1CCCC2,3
Cc1cccc(OCC(=O)N2CSC[C@@H]2C(=O)NCCc2csc(-c3ccccc3)n2)c1,5
CCCCN=C1Sc2nc3cc(C)c(C)cc3cc2CN1Cc1cccs1,6
Cc1ccc2c(=O)c3ccccc3n(CCCN)c2c1C,-87*!
c1ccc(-c2nc(CN3CCCC3c3ccccn3)no2)cc1 (stereo not drawn),3
Cc1cccc(-c2nc(C)c(CCNC(=O)c3ccccc3Br)s2)c1,i
Cc1ccc(-c2nc(C(=O)N3CCC(C)CC3)c3n2CCCCC3)cc1,-32
Cc1ccc(C)c(NC(=O)C(=O)NCCc2csc(-c3ccc(F)cc3)n2)c1,-69
Cc1ccc(CNC(=O)Cn2ncc3c(N4CCC(C)CC4)ncnc32)cc1,-94*
CCOC(CN1CCN(CC(C)C(=O)c2ccccc2)CC1)c1ccccc1 (stereo not drawn),-9
CS(=O)(=O)c1ccc(-c2nc(-c3ccc(F)cc3)c(-c3ccncc3)[nH]2)cc1,11
COc1ccccc1N1CCN(C(=O)c2cccs2)CC1,7
Cc1ccc(NC(=O)CSc2nnc(CCc3nc4ccccc4[nH]3)n2C)cc1Cl,9
COC(=O)c1ccc(NC(=O)Nc2ccc(-c3nc(-c4ccccc4)co3)cc2)cc1,123
CCc1cnc(N2CC[C@@H]3[C@H]2CCN3S(C)(=O)=O)nc1,i
SMILES,Tg IFNy HTS
c1cncc(OCCCn2ccnc2-c2cccc3nonc23)c1,-49
Cn1ccnc1-c1ccc(NCC(c2ccccn2)N2CCOCC2)nn1 (stereo not drawn),20
CC(C(=O)Nc1ccc(-c2cccc(F)c2)cc1)n1ccnc1 (stereo not drawn),85
CC(C)Cc1ccc(S(=O)(=O)N2CCC3(CC2)NCCN=C3NCc2cc(F)cc(F)c2)cc1,-69
COc1ccc(C(=O)Nc2ccc3nc(C)c(C)nc3c2)cc1OCc1ccccn1,11
COC[C@@H]1CN(C)C[C@@]12CCN(C(=O)N1CCCC1)C2,18
COc1cccc(-c2cccc(CN(C)Cc3cc(C)[nH]n3)c2)c1,-82*
CN1CCC2(CCC1=O)CCN(C(=O)c1cnc(-c3cccnc3)nc1)CC2,6
CC(C(=O)NCc1cnn2ccccc12)n1cnc2ccccc21 (stereo not drawn),-15
CN(C)C(=O)NC1COC2(CCN(C(=O)Nc3ccccc3)CC2)C1 (stereo not drawn),7
CCc1cnc(N2[C@H](C#N)[C@@H](c3ccc(C#Cc4ccccc4F)cc3)[C@H]2CO)s1,-75*
CCN(CC)S(=O)(=O)c1ccc2c(c1)N(Cc1nc(-c3ccccc3C)oc1C)C(=O)CS2,-78*
O=C(O)C1CC(N2CCCC2)CCN1C(=O)CCc1ccccc1 (stereo not drawn),-4

# Screening data deposited in PubChem BioAssay by Broad Institute.
